Compounds with a hit are over-represented: about 11% of the library has one in this group of screens.
IMPase cell inh = cell-permeable inhibitors of inositol monophosphatase (IMPase); CHO-M1 cells, IP1 accumulation, HTRF TR-FRET ratio; inhibition (IP1 accumulation), % at 46.1 µM; 120,000 tested, under 10 active; AID 901; active = well fitted curve in the direction sought with a large enough effect in the signal ratio, not every such curve was filed as active; inconclusive = small, poorly fitted or top-dose-only effect, or a change in a side signal; inactive = no such curve, though single readings can be large or run the other way; the % refers to the signal ratio;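 also: cells stimulated with carbachol in lithium chloride buffer; plate controls were DMSO basal wells for no effect and reference inhibitor wells for full effect; higher means more IMPase inhibition seen as more IP1 and lower FRET ratio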
Target sequence (P97697 whole entry, looked up): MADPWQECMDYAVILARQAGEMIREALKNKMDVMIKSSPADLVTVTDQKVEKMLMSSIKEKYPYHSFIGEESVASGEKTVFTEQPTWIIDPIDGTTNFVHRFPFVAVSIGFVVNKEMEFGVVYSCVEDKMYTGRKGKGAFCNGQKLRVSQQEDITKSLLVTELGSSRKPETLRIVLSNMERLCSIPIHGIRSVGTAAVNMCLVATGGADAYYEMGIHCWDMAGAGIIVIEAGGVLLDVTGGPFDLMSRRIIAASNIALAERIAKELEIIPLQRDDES
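Carbachol-driven Gq signalling in CHO-M1 cells (2000/well) generates IP1. Compounds that block IMPase raise IP1 and so reduce the FRET signal from Eu-anti-IP1 and d2-IP1 after a 10 min room-temperature lysis.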
PNC inhibitor = perinucleolar compartment assembly inhibition; PC3M PTB-GFP, PNC prevalence imaging, 16 h; hits give low values; 140,000 compounds, 3.1% hits; activity change (PNC), negative = inhibition, % at 10 µM;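 active = readout at or below -70, meaning at least 70% loss of cells showing the perinucleolar compartment, a nuclear body marking cancer cells; inconclusive = readout between -30 and a set limit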;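 also: plate controls were DMSO wells for no effect and camptothecin positive control wells for full effect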
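PC3M cells stably expressing PTB-GFP, 750–1000 cells/well, treated 16 h at 37 °C with compound (23 nl of library stock), in duplicate. After paraformaldehyde fixation and Hoechst stain, imaged at 20x; PNC prevalence scored by image analysis.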
HPGD inh = HPGD (human) dehydrogenase inhibition. P15428. purified HPGD, NADH fluorescence kinetic, PGE2 substrate. Potency, µM, inactives show at the highest dose activity change, negative = inhibition, hits mostly inhibitors. 150,000 compounds, 4.3% hits; active = well fitted inhibition curve with a large enough effect, not every such curve was filed as active; inconclusive = small, poorly fitted or top-dose-only effect, or another doubt; inactive = no such curve, though single readings can be large or run the other way; also: potency is read from the fitted curve at half-maximal effect
Target sequence (P15428 whole entry, looked up): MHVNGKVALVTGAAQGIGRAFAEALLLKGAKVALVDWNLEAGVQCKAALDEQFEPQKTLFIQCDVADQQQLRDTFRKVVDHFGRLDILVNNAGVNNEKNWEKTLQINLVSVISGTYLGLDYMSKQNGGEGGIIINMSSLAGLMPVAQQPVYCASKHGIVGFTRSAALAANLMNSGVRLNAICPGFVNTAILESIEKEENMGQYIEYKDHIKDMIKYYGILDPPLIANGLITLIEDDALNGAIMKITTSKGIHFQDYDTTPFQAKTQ
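NADH formation kinetics: reaction with 30 uM PGE2 and 1 mM NAD+ (final), 20 nM enzyme, Tris-HCl pH 8 with Tween 20, after 15 min compound preincubation at room temperature. Fluorescence change, last versus first of five reads.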
IMPase Li inh = IMPase inhibition in cells with lithium potentiation; 210,000 compounds, 0.35% hits; AID 1457; CHO-M1 cells, IP1 TR-FRET (IP-One), carbachol + lithium; Potency, µM (highest dose often 59.4 µM), without a hit: top-dose activity, negative = IMPase inhibition, usual class: inhibitors;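 also: IP1 builds up when IMPase is blocked and the TR-FRET signal falls; potency is read from the fitted curve at half-maximal effect; plate controls were basal vehicle for no effect and high inhibitor control for full effect; nearly all actives have a fitted effect of over 50% in size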
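Readout is a homogeneous TR-FRET IP1 immunoassay (Ex 320, Em 665 and 620), where raised cytosolic IP1 lowers signal. Cells were CHO-M1 treated 30 min at 37C with test compounds plus a little lithium; AC50 values came from Hill-equation fitting.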
ALDH1A1 block = blocks purified human ALDH1A1 activity; P00352; Purified ALDH1A1, NADH fluorescence, propionaldehyde substrate; Potency, µM (titrated, usually from 75.3 µM), for the others: top-dose activity, negative = inhibition, hits mostly inhibitors; 220,000 compounds, 7.3% hits; AID 1030; active = well fitted inhibition curve with a large enough effect, not every such curve was filed as active; inconclusive = small, poorly fitted or top-dose-only effect, or another doubt; inactive = no such curve, though single readings can be large or run the other way;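 also: potency is read from the fitted curve at half-maximal effect; plate controls were no enzyme wells and a reference inhibitor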
12-hLO inh = blocks human 12-lipoxygenase activity; P18054; purified 12-hLO, xylenol orange hydroperoxide absorbance; Potency, µM (top dose mostly 57.1 µM), for the others: at the top dose activity change, negative = inhibition, hits mostly inhibitors; 150,000 compounds, 0.12% hits; also: potency is read from the fitted curve at half-maximal effect; nearly all actives have a fitted effect of over 55% in size
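Hydroperoxide output read as Fe(III)-xylenol orange absorbance, 573-to-405 nm ratio, after 30 min reaction with 40 uM arachidonic acid. Enzyme: 150 nM purified human 12hLO, 15 min compound preincubation; 25 mM Hepes pH 7.0, room temperature.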
* hit, by the source's call; u = inconclusive; x = no result shown; [ ] = remark or other dose. Unless noted, calls follow the shape of the dose curve; as a rule, active = well fitted curve in the direction sought with a large enough effect; inconclusive = small, poorly fitted or top-dose-only effect, or another doubt; inactive = no such curve, though single readings can be large; an effect the other way counts as inactive or inconclusive. Unless noted, % is scaled to controls: 0 for no effect and ±100 for the full control effect.

SMILES	IMPase cell inh	PNC inhibitor	HPGD inh	IMPase Li inh	ALDH1A1 block	12-hLO inh
CCN1CCCC1Cn1c(-c2ccccc2)nc2c(NC3CCCCC3)nc(C)nc21 (stereo unspecified)	x	x	-23.6%	6.0%	u	0.2%
CC(C)(C)C1CCc2c(sc(NC(=O)c3cc4ccccc4c(=O)o3)c2C(N)=O)C1 (stereo unspecified)	-2.6	x	x	x	x	x
Cc1ccc(-c2nnc(Nc3ccc(F)cc3)c3ccccc23)cc1S(=O)(=O)NC(C)C	7.3	x	x	x	x	x
C=CCC(c1ccccc1)N(C(C)=O)c1ccco1 (stereo unspecified)	x	x	x	17.7%	-8.6%	x
O=C(Cn1nnc(-c2ccc(OCc3ccccc3F)cc2)n1)N1CCOCC1	-8.8	-102.3*	6.6%	10.7%	-4.6%	5.5%
c1nc(NC2CCNCC2)c2cc(-c3ccoc3)ccc2n1	x	x	x	7.6%	u	x
COc1ccc2c(c1)CC/C(=C/c1cc(OC)c(OC)c(OC)c1)C2=O	x	x	x	8.1%	u	x
Nc1[nH]c(=S)[nH]c(=O)c1N=Nc1c(Br)cc(S(N)(=O)=O)cc1Br	x	x	-8.7%	-15.4%	-1.3%[13.5 µM]	1.2%[11.4 µM]
O=C(O)C1CC=CCC1C(=O)N1CCN(c2nc(-c3ccccc3)c3ccccc3n2)CC1 (stereo unspecified)	16.9	29.7	u	14.8%[38.3 µM]	u	-6.9%
O=C(NCCSc1ccccc1)c1cncc(Br)c1	-2.5	7.6	-16.8%	-0.7%[38.3 µM]	25.1µM*	-0.2%
CC(C)CN1CCC2(CC1)CCN(S(=O)(=O)c1ccccc1)CC2	x	x	-1.7%	26.2%	10.0%	-15.4%
Cc1noc(C)c1COC(=O)CCCOc1ccc(Cl)cc1Cl	-14.8	-26.4	17.8µM*	11.7%[38.3 µM]	14.2%	-17.0%
C/C(=N\Nc1ccc([N+](=O)[O-])cc1)c1ccc(N)cc1	-0.5	27.4	-21.9%	26.0%	u	u
CC(C)c1ccc(/C=N/Nc2ccc(C(=O)O)cc2)cc1	x	-9.1	14.1µM*	4.6%	u	0.7%
O=C1OC2(CCCCC2)OC(=O)C1=CNc1ccc2c(c1)OCO2	-5.7	17.0	-13.9%	2.3%[38.3 µM]	0.891µM*	-4.3%
CCOc1ccccc1-c1nn2c(Cc3ccccc3)nnc2s1	8.8	12.0	u	9.2%[38.3 µM]	u	-9.6%
COCCn1c(=O)c(-c2ccc(OC)cc2)nc2cnc(Oc3ccc(OC)cc3)nc21	x	x	-9.1%	6.6%	u	-1.1%
C1=Nc2c(NCc3ccccc3)ncnc2Oc2ccccc21	4.3	15.9	25.1µM*	32.5%[38.3 µM]	-12.3%	2.2%
C=CCn1c(-c2ccccc2OC)n[nH]c1=S	x	15.3	-10.6%	-4.4%	5.7%	-0.7%
Cc1nn(-c2ccccc2)c(C)c1NC(=O)COc1ccc(C#N)cc1	x	-80.4*	-8.4%	-3.7%	3.9%	0.6%
COc1cc2c(cc1OC)-c1nnc(C)n1C(C)(C)C2	3.2	11.4	-6.7%	-3.4%[38.3 µM]	-2.0%	-3.8%
Cc1ccc([N+](=O)[O-])cc1N/C=C1\CCCCC1=O	x	x	x	-1.5%	u	x
C#CCNC(=O)C1CCN(c2ccc(S(=O)(=O)N3CCOCC3)cc2Cl)CC1	x	x	x	9.1%	-3.1%	x
O=C(NC(=S)Nc1ccc(O)cc1)c1ccccc1Cl	x	x	x	12.3%	17.8µM*	x
Cc1ccc(Cl)cc1N1CCN(C(=O)CCS(=O)(=O)c2cccc3nonc23)CC1	-0.9	u	-6.7%	12.4%	22.4µM*	-4.2%
SMILES	IMPase cell inh	PNC inhibitor	HPGD inh	IMPase Li inh	ALDH1A1 block	12-hLO inh
COc1ccc(/C=N/S(=O)(=O)CCc2ccccc2)c(OC)c1	2.3	-28.4	u	-4.1%	0.2%	28.5%
O=C1OC2(CCCCC2)OC(=O)C1=CNc1nc2ccccc2s1	-11.4	u	-10.2%	1.1%[38.3 µM]	11.2µM*	-12.0%
COc1cc(OC)c(Nc2nc3ccccc3nc2-n2nc(C)cc2C)cc1Cl	4.6	x	x	x	x	x
O=C(O)C1C2C=CC(O2)C1C(=O)Nc1ccc(S(=O)(=O)Nc2ccccc2)cc1 (stereo unspecified)	-3.7	-19.0	u	15.5%[38.3 µM]	1.12µM*	-24.6%
COc1ccc(-c2nnc3sc(-c4cccs4)nn23)cc1OC	0.0	13.6	u	-1.3%[38.3 µM]	7.8%	-6.5%
O=C1CC(SCc2nc3ccccc3[nH]2)C(=O)N1c1cccc(F)c1 (stereo unspecified)	1.4	16.4	-19.4%	36.7%[38.3 µM]	12.6µM*	-11.5%
CC(=O)NC(NC(C)=O)c1ccc(N(C)C)cc1	-3.1	27.4	-6.7%	6.5%	2.24µM*	15.2%
CCOc1ccc(N2C(=O)CC(N)C2=O)cc1 (stereo unspecified)	-0.4	u	39.8µM*	7.7%	1.12µM*	-0.1%
CCOC(=O)c1sc(NC(=O)c2cc(-c3ccccc3)nc3ccccc23)c(C#N)c1C	-0.6	33.4	15.8µM*	19.6%[38.3 µM]	3.16µM*	-1.6%
CCc1ccccc1N1CSC2=C(C#N)C(c3ccccc3F)CC(=O)N2C1 (stereo unspecified)	5.4	u	5.62µM*	2.3%[38.3 µM]	2.82µM*	u
CCn1c(SCc2nc3sc(C(=O)O)c(C)c3c(=O)[nH]2)nnc1-c1ccc(Cl)cc1	x	x	x	4.2%	14.1µM*	x
Cc1nn(Cc2ccccc2)c(C)c1NC(=O)CSc1nnc(-c2cc(Cl)ccc2O)n1C	10.0	-14.0	28.2µM*	31.8%[38.3 µM]	u	-16.0%
C/C(=N\NC(=O)c1cccc(N/N=C(\C)c2ccncc2)c1)c1ccncc1	x	x	x	35.1%	u	x
O=C(Cn1cnc2c(nnn2Cc2ccc(F)cc2)c1=O)NCc1ccco1	-1.6	36.8	15.8µM*	4.9%	5.8%	0.9%
Cc1ccc(C(=O)Nc2nc(=O)n(C)s2)cc1	-8.7	28.9	-0.2%	-4.6%[38.3 µM]	0.7%	-0.7%
Cc1ccc(OCC(=O)NC(=S)Nc2cccc(NC(=O)c3ccccc3Cl)c2)cc1	x	28.7	-8.5%	-1.3%	12.6µM*	-1.5%
COC(=O)C1=C(C)N(CCc2c[nH]c3ccc(OC)cc23)C(=O)C1	x	x	x	23.3%	17.8µM*	x
CCOc1cc(C2c3c(oc4ccccc4c3=O)C(=O)N2Cc2ccc3c(c2)OCO3)ccc1O (stereo unspecified)	-6.8	x	x	x	x	x
COc1ccc(C2C(C(=O)c3ccco3)=C(O)C(=O)N2CCOCCO)cc1OC (stereo unspecified)	-2.1	24.9	-24.3%	-24.0%[38.3 µM]	20µM*	-14.6%
C=CCn1c(N2CCCC2)nc2c1c(=O)[nH]c(=O)n2C	-4.7	8.2	-11.9%	-3.4%[38.3 µM]	0.0%	-0.6%
